In all, about 370,000 compounds went through this assay and about 2,600 (0.7%) were called active.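 The calls were made as follows: active = inhibition above a cutoff: mean of compounds within the control limits plus 3 SD of those (cut at about 17% in these data); inactive = the rest.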 The list comes from a sample in which actives are over-represented; it also holds similar structures and randomly drawn compounds.

The target of the test is Sialate O-acetylesterase (Homo sapiens) (UniProt Q9HAT2). In words: blockers of sialate O-acetylesterase activity-probe labeling – biochemical, fluorescence polarization, FP-Rh probe, 1536-well HTS, primary screen (AID 1053197).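 Also: 0% = plate median of compound wells and 100% = probe without SIAE protein.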 The note with it: SIAE FP-Rh probe binding, at 9.66 µM, hits give high values.
Sequence of Sialate O-acetylesterase (Homo sapiens) (Q9HAT2 whole entry, looked up): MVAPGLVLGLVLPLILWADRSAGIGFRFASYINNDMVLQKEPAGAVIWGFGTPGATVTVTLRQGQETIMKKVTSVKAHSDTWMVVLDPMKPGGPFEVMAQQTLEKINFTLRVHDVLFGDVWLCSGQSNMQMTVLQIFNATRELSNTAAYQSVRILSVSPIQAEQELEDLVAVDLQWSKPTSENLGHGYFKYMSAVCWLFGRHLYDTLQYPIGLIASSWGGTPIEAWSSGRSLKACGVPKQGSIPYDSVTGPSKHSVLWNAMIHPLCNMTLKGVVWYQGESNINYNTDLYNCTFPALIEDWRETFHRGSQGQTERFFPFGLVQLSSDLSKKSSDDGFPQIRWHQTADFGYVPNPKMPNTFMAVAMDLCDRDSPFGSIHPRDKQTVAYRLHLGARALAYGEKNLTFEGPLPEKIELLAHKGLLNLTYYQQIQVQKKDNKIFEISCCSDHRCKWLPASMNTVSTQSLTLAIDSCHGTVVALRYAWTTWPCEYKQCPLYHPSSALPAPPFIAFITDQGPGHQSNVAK
For `CCOC(=O)[C@]12CCCCC/C=C\1N(Cc1ccc(OC)cc1)C(=O)[C@H]2CC(=O)N1CCOCC1`, the inhibition was -1.12% (inactive). With `CC(C)CSc1nnc(-c2cccnc2)n1Cc1ccccc1` the figure was 0.87% (inactive); with `CCN(CC)C(=O)CC[C@@H]1CC[C@]2(CCCN(S(=O)(=O)C3CCCCC3)C2)O1`, 0.62% (inactive); with `CN(C(=O)c1cccc(NC(=O)Cc2cccc([N+](=O)[O-])c2)c1)C1CCCCC1`, -12.1% (inactive). For `O=C(NCc1cccs1)c1ccc2c(c1)ncn2C1CCCC1` the value was 6.82% (inactive); for `CC(C)=CCCC1(C)C=Cc2c(ccc3c2[nH]c2cc(O)c(C)cc23)O1` (stereo unspecified), 20.8% (active); for `COc1ccc(N2CCN(CCNS(=O)(=O)c3ccc([N+](=O)[O-])cc3)CC2)cc1`, 1.89% (inactive). On to `O=C(OC12CCCN(C1)/C(=C/c1cccnc1)C2)C1CCCC1` (stereo unspecified), for which the inhibition was 9.64% (inactive).

Regarding `Cc1cc(C)nc(NC(=S)N2CCN(c3ccc(C(F)(F)F)cn3)CC2)c1`, the inhibition was -2.17% (inactive).

On to `O=C(Nc1nc2ccc(Cl)cc2s1)c1cc(-c2ccc(Cl)cc2)nc2ccccc12`, for which the inhibition was -3.74% (inactive).

Regarding `CCCCN1CCN(C(=O)c2ccc3c(c2)NC(=O)C(C)(C)O3)CC1`, the inhibition was -0.65% (inactive).

`COc1ccc(NC(=O)/C(N=Nc2cccc(S(=O)(=O)Nc3ccc(SC(F)F)cc3)c2)=C(\C)O)cc1`: the inhibition is 17.2% (active). On to `COc1cccc2c1C(=O)c1c(O)c3c(c(O)c1C2=O)CC(O)(C(C)=NNC(=O)c1ccc(Cl)c(Cl)c1)CC3OC1CC(N)C(O)C(C)O1` (stereo unspecified), for which the inhibition was 62.7% (active). Consider `COc1ccc2[nH]cc(CCN3C(=O)c4ccc(C(=O)O)cc4C3=O)c2c1`, for which the inhibition was 11.4% (inactive). On to `CCN(CC)C(=O)CC[C@H]1CC[C@]2(CCCN(Cc3ccc(Cl)cc3)C2)O1`, for which the inhibition is -1% (inactive).

As to `CC(=N\NC(=O)c1cc(Br)ccc1O)/C(=N/O)C(=O)Nc1ccccc1`, the inhibition is 9.77% (inactive). Regarding `CC(=O)Nc1ccc(/C=N/Nc2ccc(C(=O)c3c(C)cc4ccccn34)cc2[N+](=O)[O-])cc1`, the inhibition is 9.63% (inactive). In the case of `CN(C)Cc1cn(-c2ccc(-c3noc4c3C(=O)N(CC(=O)N3CCOCC3)CC4)cc2)nn1`, the inhibition is -2.28% (inactive).

For `CCN(C(=O)COC(=O)c1cc(S(=O)(=O)N2CCc3ccccc32)ccc1OC)C1CCS(=O)(=O)C1` (stereo unspecified), the inhibition is -1.8% (inactive). With `CCOc1ccc(NC(=O)C/C(C)=N/NC(=O)Cc2cccs2)cc1`, the inhibition is 21.6% (active). Turning to `CC(C)(O)C#Cc1ccc(C(=O)N2CCC(C(N)=O)(N3CCCCC3)CC2)cc1`, the inhibition is 22.5% (active).

`COc1ccc(-n2c(SCC(=O)Nc3ccc4c(c3)OCCO4)nnc2-c2ccc(Cl)cc2)cc1`: the inhibition was 2.64% (inactive).

As to `C#CCN([C@H](C(=O)OC)C(C)CC)S(=O)(=O)c1ccccc1Br` (stereo partly specified), the inhibition is -0.84% (inactive). For `COC(=O)c1c(C(=O)OC)c2n(c1C)CCS2` the value was -0.54% (inactive). `COC(=O)c1ccccc1SC1CC(=O)N(c2cccc(C)c2)C1=O` (stereo unspecified): the inhibition is -0.8% (inactive). `CCOc1cc(N2CCOCC2)c(OCC)cc1NC(=O)C1=NN(c2cccc(C)c2)C(=O)CC1`: the inhibition was 7.16% (inactive).

For orientation: inhibition means the relative decrease from the control value, in per cent.

These data come from PubChem BioAssay AID1053197 (The Scripps Research Institute Molecular Screening Center, 2014).
